# Results from PubChem BioAssay (NCATS).
# Records with an inconclusive call do not appear. Where a call stands in place of a potency, no number is given. Activity calls are given as the source filed them. Unless noted, calls come from the whole dose curve.
# Legend:
# [1] = biological target: Peroxisome proliferator-activated receptor delta (Homo sapiens) (UniProt Q03181); experiment: qHTS assay for small molecule agonists of peroxisome proliferator-activated receptor delta signaling (AID 588534)
# Peroxisome proliferator-activated receptor delta (Homo sapiens), sequence (Q03181 whole entry, looked up): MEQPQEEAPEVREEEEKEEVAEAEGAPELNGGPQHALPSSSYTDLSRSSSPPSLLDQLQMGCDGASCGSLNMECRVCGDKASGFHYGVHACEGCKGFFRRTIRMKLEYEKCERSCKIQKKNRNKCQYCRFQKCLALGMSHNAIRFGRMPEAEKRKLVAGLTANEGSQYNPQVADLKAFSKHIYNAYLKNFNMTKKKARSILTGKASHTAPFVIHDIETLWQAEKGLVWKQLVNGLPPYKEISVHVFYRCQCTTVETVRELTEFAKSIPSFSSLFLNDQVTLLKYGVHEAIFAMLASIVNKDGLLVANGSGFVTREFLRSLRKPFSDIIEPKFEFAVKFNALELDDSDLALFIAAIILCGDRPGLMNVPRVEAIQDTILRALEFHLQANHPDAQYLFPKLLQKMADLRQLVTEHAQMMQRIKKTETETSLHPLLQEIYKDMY
# Method in brief: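 Agonist-mode beta-lactamase reporter readout (CCF4 dye, 2 h at RT) after 18 h at 37 °C exposure to a titration; Hill-equation fitting gave EC50 and maximal response.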
# [2] = qHTS assay for small molecule antagonists of peroxisome proliferator-activated receptor delta signaling (AID 588535; active = well fitted inhibition curve with a large enough effect in the signal ratio, with a control signal flat, not every such curve was filed as active; the % refers to the signal ratio;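 for max response: cells co-treated with a PPAR-delta agonist as stimulator during compound exposure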); settings: HEK293T PPARd-UAS-bla, beta-lactamase FRET ratio, 18 h; 460 nm channel
# Method in brief: (§1)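 Inhibition of PPAR-delta response element-driven beta-lactamase expression is measured in HEK293T cells exposed to a compound titration series for 18 hrs at 37 C. Half-maximal inhibition comes from Hill equation fitting.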
# [3] = biological target: Peroxisome proliferator-activated receptor delta (Homo sapiens) (UniProt Q03181); experiment: as above
# Method in brief: as §1
# [4] = biological target: Peroxisome proliferator-activated receptor gamma (Homo sapiens) (UniProt P37231); experiment: qHTS assay for small molecule agonists of peroxisome proliferator-activated receptor gamma signaling (AID 588536; active = well fitted curve in the direction sought with a large enough effect in the signal ratio, with a control signal flat, not every such curve was filed as active; the % refers to the signal ratio)
# Peroxisome proliferator-activated receptor gamma (Homo sapiens), sequence (P37231 whole entry, looked up): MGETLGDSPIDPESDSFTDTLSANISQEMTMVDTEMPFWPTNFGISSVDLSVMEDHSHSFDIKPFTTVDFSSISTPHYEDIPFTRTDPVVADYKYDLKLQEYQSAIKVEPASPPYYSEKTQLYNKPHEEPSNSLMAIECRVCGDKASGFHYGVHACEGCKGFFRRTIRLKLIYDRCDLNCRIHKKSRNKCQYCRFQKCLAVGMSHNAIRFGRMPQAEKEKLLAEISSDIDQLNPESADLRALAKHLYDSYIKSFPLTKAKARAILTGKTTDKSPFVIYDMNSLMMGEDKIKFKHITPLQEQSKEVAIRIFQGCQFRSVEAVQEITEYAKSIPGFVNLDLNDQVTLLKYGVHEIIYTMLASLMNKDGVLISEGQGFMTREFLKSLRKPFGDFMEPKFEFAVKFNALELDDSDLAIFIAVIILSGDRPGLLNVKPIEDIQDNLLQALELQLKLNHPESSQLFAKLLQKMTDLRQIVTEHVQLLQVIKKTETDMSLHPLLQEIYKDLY
# Method in brief: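 Compound treatment: 16 h, 37 C, HEK293 GeneBLAzer cells. Detection: CCF4, 2 h RT. Values: Hill-fit EC50, efficacy as % of 2 uM rosiglitazone.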
# [5] = biological target: Vitamin D3 receptor (Homo sapiens) (UniProt P11473); experiment: qHTS assay for small molecule antagonists of vitamin D receptor signaling (AID 588541);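 note: receptor activated by calcitriol during compound treatment; series mostly up to about 77 µM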
# Vitamin D3 receptor (Homo sapiens), sequence (P11473 whole entry, looked up): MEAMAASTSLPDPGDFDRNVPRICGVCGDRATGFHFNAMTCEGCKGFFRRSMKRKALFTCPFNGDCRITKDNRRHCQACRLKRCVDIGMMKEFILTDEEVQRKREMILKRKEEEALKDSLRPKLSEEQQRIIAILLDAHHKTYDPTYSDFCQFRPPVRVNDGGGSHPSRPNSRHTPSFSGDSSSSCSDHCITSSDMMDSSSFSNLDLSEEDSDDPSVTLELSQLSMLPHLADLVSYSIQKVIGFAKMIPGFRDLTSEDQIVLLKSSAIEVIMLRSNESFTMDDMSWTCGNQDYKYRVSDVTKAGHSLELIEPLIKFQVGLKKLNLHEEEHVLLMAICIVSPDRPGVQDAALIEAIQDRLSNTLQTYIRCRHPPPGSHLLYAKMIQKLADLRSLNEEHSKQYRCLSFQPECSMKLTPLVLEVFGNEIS
# Method in brief: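 VDR-UAS-bla HEK293T cells (2000/well, 2% charcoal-stripped FBS) were treated with titrated compounds plus 1-alpha,25-dihydroxyvitamin D3 (50 nM or 3 nM final) for 16 h at 37 C. CCF4 beta-lactamase fluorescence was read; Hill fits gave IC50.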
# [6] = biological target: Vitamin D3 receptor (Homo sapiens) (UniProt P11473); experiment: qHTS assay for small molecule agonists of vitamin D receptor signaling (AID 588543)
# Method in brief: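 VDR-UAS-bla HEK293T cells, 2000/well, 2% charcoal-stripped FBS; compound titration 16 h at 37 C; CCF4 beta-lactamase ratio read. Normalized to 50 nM 1-alpha,25-dihydroxyvitamin D3 (100%) and DMSO; Hill fit gives EC50, efficacy.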
# [7] = qHTS assay for small molecule agonists of retinoid X receptor alpha signaling (AID 588544); settings: HEK293T RXRa-UAS-bla, beta-lactamase reporter, 18 h; 530 nm emission
# [8] = biological target: Retinoic acid receptor RXR-alpha (Homo sapiens) (UniProt P19793); experiment: as above
# Retinoic acid receptor RXR-alpha (Homo sapiens), sequence (P19793 whole entry, looked up): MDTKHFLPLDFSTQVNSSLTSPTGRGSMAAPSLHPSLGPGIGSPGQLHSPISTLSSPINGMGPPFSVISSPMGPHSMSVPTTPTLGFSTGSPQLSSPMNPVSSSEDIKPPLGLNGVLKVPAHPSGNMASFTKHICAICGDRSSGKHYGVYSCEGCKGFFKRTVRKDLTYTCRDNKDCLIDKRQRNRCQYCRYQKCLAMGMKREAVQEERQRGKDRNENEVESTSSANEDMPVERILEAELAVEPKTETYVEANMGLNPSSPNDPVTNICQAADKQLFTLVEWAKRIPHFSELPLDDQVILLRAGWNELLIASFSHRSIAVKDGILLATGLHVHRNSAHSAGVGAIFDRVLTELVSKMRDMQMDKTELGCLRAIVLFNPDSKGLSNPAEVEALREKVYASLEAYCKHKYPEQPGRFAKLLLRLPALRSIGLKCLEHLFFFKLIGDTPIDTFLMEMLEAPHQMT
# [9] = biological target: Thyroid hormone receptor beta (Homo sapiens) (UniProt P10828); experiment: qHTS assay for small molecule agonists of thyroid hormone receptor beta signaling (AID 588545)
# Thyroid hormone receptor beta (Homo sapiens), sequence (P10828 whole entry, looked up): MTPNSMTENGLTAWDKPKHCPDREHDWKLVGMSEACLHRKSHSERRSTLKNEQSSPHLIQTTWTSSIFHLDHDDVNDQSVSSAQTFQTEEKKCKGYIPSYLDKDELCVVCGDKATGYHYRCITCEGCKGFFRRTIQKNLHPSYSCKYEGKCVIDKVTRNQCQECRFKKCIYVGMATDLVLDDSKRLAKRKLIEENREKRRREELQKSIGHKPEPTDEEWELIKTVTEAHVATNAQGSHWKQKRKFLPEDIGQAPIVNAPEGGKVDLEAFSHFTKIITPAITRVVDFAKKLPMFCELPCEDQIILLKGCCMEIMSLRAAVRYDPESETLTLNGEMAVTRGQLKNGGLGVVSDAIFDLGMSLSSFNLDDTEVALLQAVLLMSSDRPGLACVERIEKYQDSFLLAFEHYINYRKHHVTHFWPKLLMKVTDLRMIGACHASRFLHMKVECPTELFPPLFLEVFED
# Method in brief: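 Efficacy and EC50 values derive from Hill fits of qHTS titration data, normalized to 10 nM T3 and DMSO-only wells. HEK 293 reporter cells were stimulated for 18 hrs at 37 C, with beta-lactamase activity measured by CCF4 fluorescence.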
# [10] = qHTS assay for small molecule antagonists of retinoid X receptor alpha signaling (AID 588546; active = well fitted inhibition curve with a large enough effect in the signal ratio, with a control signal flat, not every such curve was filed as active; the % refers to the signal ratio;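 note: cells stimulated with 9-cis-retinoic acid as agonist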); settings: HEK293T RXRa-UAS-bla, beta-lactamase ratio, antagonist mode; measured here: W530 green channel, cytotoxicity proxy
# Method in brief: (§2)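 Beta-lactamase reporter inhibition, read as CCF4 fluorescence ratio (ex 405, em 460/530 nm) after 2 h at RT. HEK293T UAS-bla cells, 2500/well, were stimulated with 9-cis-RA at 500 or 100 nM final alongside test compound for 18 h at 37 C.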
# [11] = biological target: Retinoic acid receptor RXR-alpha (Homo sapiens) (UniProt P19793); experiment: as above; settings: HEK293T RXRa-UAS-bla, beta-lactamase ratio, antagonist mode
# Method in brief: as §2
# [12] = biological target: Thyroid hormone receptor beta (Homo sapiens) (UniProt P10828); experiment: qHTS assay for small molecule antagonists of thyroid hormone receptor beta signaling (AID 588547; active = well fitted inhibition curve with a large enough effect in the signal ratio, with a control signal flat, not every such curve was filed as active; the % refers to the signal ratio;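 note: cells stimulated with 0.4 nM T3 agonist during compound exposure; series mostly up to about 77 µM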); settings: TR-UAS-bla HEK293, beta-lactamase ratio, antagonist mode, 18 h
# Method in brief: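 TR-UAS-bla GripTite HEK293 cells in 2% charcoal/dextran FBS medium were preincubated 4 h at 37 C, given compound (0.59 nM to 92 uM) plus 0.4 nM T3 (final) for 18 h, then CCF4 for 2 h at RT; Hill fit gave IC50.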
# [13] = qHTS assay for small molecule agonists of the antioxidant response element (ARE) signaling pathway (AID 651741; active = well fitted activation curve with a large enough effect in the signal ratio; the % refers to the signal ratio)
# Method in brief: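 Reporter: beta-lactamase under ARE, stably in HepG2. Exposure: 16 h, 37 C, compounds delivered in DMSO by pin tool after 5 h cell preincubation. Readout: FRET substrate fluorescence after 2 h at RT.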
# [14] = qHTS assay for small molecule activators of the p53 signaling pathway (AID 651743; active = well fitted activation curve with a large enough effect in the signal ratio, not every such curve was filed as active; the % refers to the signal ratio; note: series mostly up to about 92 µM); settings: HCT-116 p53RE-bla, beta-lactamase FRET ratio, 16 h; activation: stronger effect = higher value
# Method in brief: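 Agonist-mode quantitative HTS in HCT-116 cells carrying a p53-response-element beta-lactamase reporter; 16 h compound treatment at 37 C, then FRET substrate loading for 2 h at room temperature and fluorescence read.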
# [15] = qHTS assay for small molecule activators of the nuclear factor-kappa B (NF-kB) signaling pathway (AID 651749; active = well fitted activation curve with a large enough effect in the signal ratio; the % refers to the signal ratio; note: series mostly up to about 77 µM); settings: NF-kB-bla ME-180 cells, beta-lactamase FRET ratio, 16 h; activation: stronger effect = higher value
# Method in brief: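 Human ME-180 cervical cells with an NF-kB-bla construct; compounds added via 23 nL pin transfer, DMSO as vehicle; incubation 16 hr. Reporter activity measured by FRET disruption.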
# [16] = qHTS assay for environmental chemicals that activate the Aryl hydrocarbon Receptor (AhR) signaling pathway (AID 651777; active = well fitted curve in the direction sought with a large enough effect; an effect the other way counts as inactive or inconclusive; note: nearly all actives have a fitted effect of over 15% in size); settings: 1A2-DRE human hepatoma cells, luciferase, 24 h; activation: stronger effect = higher value
# Method in brief: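 Measured luciferase activity, read 30 min after One-Glo addition at room temperature, from human hepatoma cells bearing a dioxin response element–CYP1A2 promoter reporter and exposed to compound for 24 hr at 37 C.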
# [17] = biological target: Peroxisome proliferator-activated receptor alpha (Homo sapiens) (UniProt Q07869); experiment: qHTS assay for small molecule agonists of the peroxisome proliferator-activated receptor alpha (PPARalpha) signaling pathway (AID 651778; active = well fitted curve in the direction sought with a large enough effect; an effect the other way counts as inactive or inconclusive); settings: PathHunter PPARalpha complementation, chemiluminescence, 6 h; max response: stronger effect = higher value
# Peroxisome proliferator-activated receptor alpha (Homo sapiens), sequence (Q07869 whole entry, looked up): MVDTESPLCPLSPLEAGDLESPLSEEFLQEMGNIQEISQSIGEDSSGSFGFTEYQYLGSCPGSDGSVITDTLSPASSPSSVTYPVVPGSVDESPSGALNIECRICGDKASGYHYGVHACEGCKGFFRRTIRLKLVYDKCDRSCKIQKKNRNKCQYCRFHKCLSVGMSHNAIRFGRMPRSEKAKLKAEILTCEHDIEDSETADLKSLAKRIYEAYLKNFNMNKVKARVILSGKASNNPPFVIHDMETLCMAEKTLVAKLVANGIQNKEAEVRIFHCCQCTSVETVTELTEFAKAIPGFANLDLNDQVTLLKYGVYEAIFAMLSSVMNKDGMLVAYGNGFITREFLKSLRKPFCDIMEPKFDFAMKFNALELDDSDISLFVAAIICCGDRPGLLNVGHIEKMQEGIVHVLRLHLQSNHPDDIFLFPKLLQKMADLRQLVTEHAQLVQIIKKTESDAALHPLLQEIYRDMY
# Method in brief: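 Cells plated at 2,000/well and held overnight at 37 C, 5% CO2, then compound added by pin tool for 6 hr; after PathHunter detection reagent and 60 min at room temperature, chemiluminescence from enzyme complementation was read.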
# [18] = qHTS assay for small molecule agonists of the antioxidant response element (ARE) signaling pathway measured by Nrf2-dependant transcriptional activity (AID 720636; active = well fitted curve in the direction sought with a large enough effect in the repeat runs; an effect the other way counts as inactive or inconclusive;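 note: HepG2 cells with an ARE-driven luciferase reporter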)
# Method in brief: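 In HepG2 cells engineered with an Nrf2-responsive luciferase gene, ARE induction was quantified as luminescence after 16 hr compound treatment at 37 C.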
# [19] = qHTS assay for small molecule agonists of the antioxidant response element (ARE) signaling pathway measured by Nrf2-dependant transcriptional activity - cell viability counter screen (AID 720653; active = well fitted curve in the direction sought with a large enough effect in the repeat runs; an effect the other way counts as inactive or inconclusive); settings: ARE-bla HepG2 viability, CellTiter-Glo ATP luminescence, 16 h; max response: stronger effect = lower value
# Method in brief: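 ARE-bla HepG2 cells (2,000/well) rested 5 hrs at 37C/5% CO2, then exposed to compounds in DMSO for 16 hrs. Viability was read in the same wells as intracellular ATP by luminescence, 30 min at room temperature after reagent addition.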
# [20] = qHTS assay for cell viability of HEK293 cells (AID 743288; active = well fitted curve in the direction sought with a large enough effect; an effect the other way counts as inactive or inconclusive; note: nearly all actives have a fitted effect of over 50% in size); settings: ATP luminescence (CellTiter-Glo), 18 h; max response: stronger effect = lower value
# Method in brief: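 Steps: plate 2,000 parental HEK293 cells per well; incubate ≥5 h, 37 C; add compounds in DMSO; incubate 18 h, 37 C; add CellTiter-Glo; wait 30 min at room temperature; read luminescence.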
# [21] = qHTS assay for cell viability of the p53RE-bla HCT-116 cell line (AID 743292; active = well fitted curve in the direction sought with a large enough effect; an effect the other way counts as inactive or inconclusive; note: nearly all actives have a fitted effect of over 55% in size)
# Method in brief: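 Intracellular ATP of p53RE-bla HCT-116 cells measured by luciferase luminescence following 16 h compound incubation at 37 C; DMSO-only wells served as vehicle controls.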
# [22] = biological target: Nuclear receptor subfamily 1 group I member 2 (Rattus norvegicus) (UniProt Q9R1A7); experiment: qHTS assay for small molecule activators of the rat pregnane X receptor (rPXR) signaling pathway (AID 651751; call rule not given here); settings: rPXR reporter cells, luciferase (One-Glo), 24 h
# Nuclear receptor subfamily 1 group I member 2 (Rattus norvegicus), sequence (Q9R1A7 whole entry, looked up): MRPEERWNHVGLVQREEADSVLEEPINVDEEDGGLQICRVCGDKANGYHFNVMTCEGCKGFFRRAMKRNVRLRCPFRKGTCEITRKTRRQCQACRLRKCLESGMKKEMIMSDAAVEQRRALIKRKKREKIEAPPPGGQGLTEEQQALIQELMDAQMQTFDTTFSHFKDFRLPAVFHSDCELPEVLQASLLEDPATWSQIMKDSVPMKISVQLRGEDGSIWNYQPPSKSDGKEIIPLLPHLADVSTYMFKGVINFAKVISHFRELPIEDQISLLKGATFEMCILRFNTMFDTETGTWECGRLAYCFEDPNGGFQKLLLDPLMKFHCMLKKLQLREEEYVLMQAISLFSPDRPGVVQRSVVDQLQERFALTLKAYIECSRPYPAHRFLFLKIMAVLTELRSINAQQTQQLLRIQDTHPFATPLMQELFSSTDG
# [23] = qHTS assay for small molecule activators of the human pregnane X receptor (PXR) signaling pathway (AID 720659; call rule not given here)
# [24] = biological target: Peroxisome proliferator-activated receptor gamma (Homo sapiens) (UniProt P37231); experiment: qHTS assay for small molecule antagonists of peroxisome proliferator-activated receptor gamma signaling (AID 588537; active = well fitted inhibition curve with a large enough effect in the signal ratio, with a control signal flat, not every such curve was filed as active; the % refers to the signal ratio;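 note: reporter cells co-stimulated with 50 nM rosiglitazone agonist during compound treatment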)
# Method in brief: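 Compounds are tested as concentration series for inhibition of rosiglitazone-driven (50 nM) reporter expression in GeneBLAzer PPAR-gamma-UAS-bla HEK293 cells. After 16 h at 37 C, CCF4 substrate is added for 2 h at room temperature and blue/green fluorescence is measured.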
compound,measurement,setting,value
CC(=NC#N)N(C)Cc1ccc(Cl)nc1,outcome,[1],inactive
same,max response,[2],24.8%
same,Potency,[3],inactive
same,Potency,[4],inactive
same,Potency,[5],inactive
same,outcome,[6],inactive
same,max response,[7],-1.69%
same,Potency,[8],inactive
same,Potency,[9],inactive
same,max response,[10],-1.52%
same,max response,[11],-19.1% (inactive)
same,activity change % (negative = inhibition),[12],-1.79% (inactive)
same,Potency,[13],inactive
same,activation,[14],-5.43% (inactive)
same,activation,[15],-0.278% (inactive)
same,activation,[16],0.519% (inactive)
same,max response,[17],-1.88% (inactive)
same,Potency,[18],inactive
same,max response,[19],-5.31% (inactive)
same,max response,[20],-11.8% (inactive)
same,Potency,[21],inactive
same,max response,[22],2.55% (inactive)
same,outcome,[23],inactive
C=CCOC(=O)CC(C)C,outcome,[1],inactive
O=C(O)c1cccc(Cl)c1Cl,outcome,[1],inactive
CCC(C)(CC)c1cc(NC(=O)c2c(OC)cccc2OC)on1,outcome,[1],inactive
same,max response,[2],7.62%
same,Potency,[3],inactive
same,Potency,[4],inactive
same,Potency,[24],inactive
same,Potency,[5],inactive
same,outcome,[6],inactive
same,max response,[7],12.1%
same,Potency,[8],inactive
same,Potency,[9],inactive
same,max response,[10],5.81%
same,max response,[11],-17.5% (inactive)
same,activity change % (negative = inhibition),[12],0.364% (inactive)
same,activation,[15],-0.691% (inactive)
same,activation,[16],0.26% (inactive)
same,max response,[17],-1.49% (inactive)
same,max response,[19],10.3% (inactive)
same,max response,[20],-25.2% (inactive)
same,Potency,[21],inactive
O=C(Cl)c1cccc(C(=O)Cl)c1,outcome,[1],inactive
CO[Si](CCCNCCN)(OC)OC,outcome,[1],inactive
CC(C)C(=O)OC(=O)C(C)C,outcome,[1],inactive
CC1(C)CC(OC(=O)CCCCCCCCC(=O)OC2CC(C)(C)NC(C)(C)C2)CC(C)(C)N1,outcome,[1],inactive
CC(=O)Nc1cccc(C)c1,outcome,[1],inactive
O=C(O)c1cccc([N+](=O)[O-])c1,outcome,[1],inactive
CC1=NNC(=O)N(/N=C/c2cccnc2)C1,outcome,[1],inactive
same,Potency,[4],inactive
same,Potency,[24],inactive
same,outcome,[6],inactive
same,max response,[7],-7.06%
same,Potency,[8],inactive
same,max response,[10],-9.27%
same,max response,[11],-13.2% (inactive)
same,activity change % (negative = inhibition),[12],-22% (inactive)
same,Potency,[13],inactive
same,activation,[14],3.81% (inactive)
same,activation,[15],0.0556% (inactive)
same,activation,[16],-0.299% (inactive)
same,max response,[17],-0.256% (inactive)
same,max response,[19],-9.52% (inactive)
same,max response,[20],-11.1% (inactive)
same,Potency,[21],inactive
same,max response,[22],-1.81% (inactive)
same,outcome,[23],inactive
